Test results as given in PMC7862700, “An all-to-all approach to the identification of sequence-specific readers for epigenetic DNA modifications on cytosine”.

Key:
Assay in all cases: DAPPL (digital affinity profiling via proximity ligation, sequencing); 10 mM Tris-HCl pH 7.5, 50 mM NaCl, 1 mM DTT, 4% glycerol, room temperature, 30 min; GST-TFs on glutathione beads, 16-mer random dsDNA library, 0.1% formaldehyde crosslink after washing; high values mean tight binding
[1] = target: T1, FEV (Homo sapiens, UniProt Q99581 1-238); details: protein: recombinant; tags: N-terminal GST; dsDNA, one strand shown
T1 sequence: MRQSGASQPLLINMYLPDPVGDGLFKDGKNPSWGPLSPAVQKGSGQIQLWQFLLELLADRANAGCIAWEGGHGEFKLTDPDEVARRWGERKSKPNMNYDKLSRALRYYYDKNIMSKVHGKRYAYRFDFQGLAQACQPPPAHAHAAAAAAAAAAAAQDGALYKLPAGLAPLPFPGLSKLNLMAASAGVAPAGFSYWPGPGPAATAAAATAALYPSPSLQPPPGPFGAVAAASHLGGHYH
Procedure, shortened: (§1)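 Human transcription factors were made in yeast as GST fusions, captured on glutathione beads and barcoded with DNA. With a tag-only sample included, the pool was incubated with 200 nmole of a random double-stranded 16-mer DNA library in Tris/NaCl/DTT/glycerol buffer at room temperature for 30 min, then crosslinked with 0.1% formaldehyde after washing, ligated by proximity, amplified and sequenced. For binding signal, each hexamer's read frequency for a factor is divided by its frequency for the tag-only sample.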

[2] = target: ETV5 (Homo sapiens, UniProt P41161 1-510); details: protein: recombinant; tags: N-terminal GST; dsDNA, one strand shown
Chain of ETV5 (P41161 whole entry): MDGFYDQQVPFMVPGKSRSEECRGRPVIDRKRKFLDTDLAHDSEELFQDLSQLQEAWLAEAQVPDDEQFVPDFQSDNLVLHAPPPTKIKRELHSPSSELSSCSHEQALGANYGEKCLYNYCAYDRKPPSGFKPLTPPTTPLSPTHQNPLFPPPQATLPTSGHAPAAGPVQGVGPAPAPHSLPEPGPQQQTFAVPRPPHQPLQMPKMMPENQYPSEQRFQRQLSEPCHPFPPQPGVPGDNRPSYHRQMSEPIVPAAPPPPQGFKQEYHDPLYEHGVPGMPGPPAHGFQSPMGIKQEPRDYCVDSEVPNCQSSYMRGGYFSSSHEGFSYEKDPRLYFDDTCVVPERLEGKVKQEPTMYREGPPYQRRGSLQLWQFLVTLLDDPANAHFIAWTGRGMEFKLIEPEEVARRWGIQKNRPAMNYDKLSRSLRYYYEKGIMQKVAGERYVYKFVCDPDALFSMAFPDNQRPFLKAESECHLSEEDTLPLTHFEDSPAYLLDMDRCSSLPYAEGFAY
Procedure, shortened: as §1

[3] = target: HSF1 (Homo sapiens, UniProt Q00613 1-529); details: protein: recombinant; tags: N-terminal GST; chain copies: 3; dsDNA, one strand shown
Chain of HSF1 (Q00613 whole entry): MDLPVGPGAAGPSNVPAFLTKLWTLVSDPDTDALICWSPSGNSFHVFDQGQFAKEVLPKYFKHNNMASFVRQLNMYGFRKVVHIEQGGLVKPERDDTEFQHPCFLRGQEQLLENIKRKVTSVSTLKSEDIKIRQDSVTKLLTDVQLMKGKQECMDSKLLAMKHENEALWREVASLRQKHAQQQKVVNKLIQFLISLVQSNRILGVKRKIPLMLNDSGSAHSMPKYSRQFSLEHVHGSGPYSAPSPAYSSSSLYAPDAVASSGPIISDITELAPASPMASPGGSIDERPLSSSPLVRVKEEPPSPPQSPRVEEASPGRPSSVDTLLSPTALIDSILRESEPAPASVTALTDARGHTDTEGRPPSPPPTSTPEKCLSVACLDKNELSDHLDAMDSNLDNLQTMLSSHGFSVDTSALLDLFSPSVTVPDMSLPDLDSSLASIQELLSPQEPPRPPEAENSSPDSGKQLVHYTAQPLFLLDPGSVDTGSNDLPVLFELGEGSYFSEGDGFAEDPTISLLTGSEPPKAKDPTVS
Procedure, shortened: as §1

[4] = target: T2, SPIC (Homo sapiens, UniProt Q8N5J4 1-248); details: protein: recombinant; tags: N-terminal GST; dsDNA, one strand shown
T2 sequence: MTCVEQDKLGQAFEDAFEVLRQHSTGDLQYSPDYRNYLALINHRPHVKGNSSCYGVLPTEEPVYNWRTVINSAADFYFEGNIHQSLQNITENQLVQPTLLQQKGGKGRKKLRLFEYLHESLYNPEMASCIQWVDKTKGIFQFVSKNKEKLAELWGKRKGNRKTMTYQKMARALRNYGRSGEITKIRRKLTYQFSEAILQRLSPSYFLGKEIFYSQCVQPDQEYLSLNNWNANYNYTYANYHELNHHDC
Procedure, shortened: as §1

[5] = target: ELF4 (Homo sapiens, UniProt Q99607 1-663); details: protein: recombinant; tags: N-terminal GST; dsDNA, one strand shown
Chain of ELF4 (Q99607 whole entry): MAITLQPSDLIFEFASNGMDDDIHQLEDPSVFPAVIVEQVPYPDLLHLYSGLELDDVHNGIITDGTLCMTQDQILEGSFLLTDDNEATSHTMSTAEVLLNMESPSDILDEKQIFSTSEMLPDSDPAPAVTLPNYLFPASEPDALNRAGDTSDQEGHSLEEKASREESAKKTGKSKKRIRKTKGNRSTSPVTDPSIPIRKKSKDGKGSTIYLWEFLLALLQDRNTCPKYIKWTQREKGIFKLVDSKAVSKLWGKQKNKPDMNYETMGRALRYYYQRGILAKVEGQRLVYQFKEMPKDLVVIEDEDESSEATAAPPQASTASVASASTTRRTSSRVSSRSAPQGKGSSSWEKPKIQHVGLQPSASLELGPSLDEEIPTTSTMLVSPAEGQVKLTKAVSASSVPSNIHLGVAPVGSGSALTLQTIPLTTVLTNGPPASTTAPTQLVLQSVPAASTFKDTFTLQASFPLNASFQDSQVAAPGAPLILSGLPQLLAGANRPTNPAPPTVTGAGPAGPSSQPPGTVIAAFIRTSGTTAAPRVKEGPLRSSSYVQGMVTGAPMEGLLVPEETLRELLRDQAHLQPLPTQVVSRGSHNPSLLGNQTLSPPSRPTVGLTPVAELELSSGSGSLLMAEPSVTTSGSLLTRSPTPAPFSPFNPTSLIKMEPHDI
Procedure, shortened: as §1

[6] = target: T3, ELK4 (Homo sapiens, UniProt P28324-2 1-405); details: protein: recombinant; tags: N-terminal GST; dsDNA, one strand shown
T3 sequence: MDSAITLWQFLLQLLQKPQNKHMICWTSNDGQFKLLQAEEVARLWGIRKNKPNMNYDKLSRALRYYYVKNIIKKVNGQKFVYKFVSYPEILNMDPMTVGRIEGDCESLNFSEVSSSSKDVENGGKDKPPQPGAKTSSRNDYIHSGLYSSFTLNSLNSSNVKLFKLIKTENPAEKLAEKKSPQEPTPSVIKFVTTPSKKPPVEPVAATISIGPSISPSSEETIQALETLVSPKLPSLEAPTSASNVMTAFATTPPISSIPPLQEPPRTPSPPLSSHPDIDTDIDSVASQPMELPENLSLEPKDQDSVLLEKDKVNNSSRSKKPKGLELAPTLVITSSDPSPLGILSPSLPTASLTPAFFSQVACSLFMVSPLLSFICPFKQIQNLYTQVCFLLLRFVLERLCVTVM
Procedure, shortened: as §1

[7] = target: T4, ETV2 (Homo sapiens, UniProt O00321 1-342); details: protein: recombinant; tags: N-terminal GST; dsDNA, one strand shown
T4 sequence: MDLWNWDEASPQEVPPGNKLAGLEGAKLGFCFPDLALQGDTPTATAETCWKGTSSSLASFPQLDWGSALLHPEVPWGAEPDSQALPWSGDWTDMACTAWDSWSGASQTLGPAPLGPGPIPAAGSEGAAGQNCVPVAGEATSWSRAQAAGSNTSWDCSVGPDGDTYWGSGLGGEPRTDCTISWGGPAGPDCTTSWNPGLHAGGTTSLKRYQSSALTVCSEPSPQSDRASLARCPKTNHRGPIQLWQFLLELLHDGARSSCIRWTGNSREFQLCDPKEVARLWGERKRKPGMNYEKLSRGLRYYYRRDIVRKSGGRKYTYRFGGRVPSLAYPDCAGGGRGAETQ
Procedure, shortened: as §1

[8] = target: T5, ELF3 (Homo sapiens, UniProt P78545 1-371); details: protein: recombinant; tags: N-terminal GST; dsDNA, one strand shown
T5 sequence: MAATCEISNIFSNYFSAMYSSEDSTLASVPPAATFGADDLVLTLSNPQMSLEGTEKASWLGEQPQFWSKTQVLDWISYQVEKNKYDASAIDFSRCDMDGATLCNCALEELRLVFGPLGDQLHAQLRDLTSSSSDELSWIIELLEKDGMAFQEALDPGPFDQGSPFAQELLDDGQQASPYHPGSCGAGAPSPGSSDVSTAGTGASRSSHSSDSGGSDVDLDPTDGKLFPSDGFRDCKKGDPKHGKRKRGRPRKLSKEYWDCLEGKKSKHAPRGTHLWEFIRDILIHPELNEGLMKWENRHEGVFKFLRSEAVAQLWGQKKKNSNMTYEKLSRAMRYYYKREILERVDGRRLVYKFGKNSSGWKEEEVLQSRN
Procedure, shortened: as §1

[9] = target: CRX (Homo sapiens, UniProt O43186 1-299); details: protein: recombinant; tags: N-terminal GST; dsDNA, one strand shown
Chain of CRX (O43186 whole entry): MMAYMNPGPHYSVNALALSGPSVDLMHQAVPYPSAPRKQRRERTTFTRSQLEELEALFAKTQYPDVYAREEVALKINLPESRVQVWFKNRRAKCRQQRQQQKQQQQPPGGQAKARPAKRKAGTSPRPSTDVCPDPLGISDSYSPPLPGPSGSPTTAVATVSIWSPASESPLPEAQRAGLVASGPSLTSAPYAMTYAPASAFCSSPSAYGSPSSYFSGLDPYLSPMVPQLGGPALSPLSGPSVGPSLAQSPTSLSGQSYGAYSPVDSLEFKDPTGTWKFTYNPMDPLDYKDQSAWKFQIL
Procedure, shortened: as §1

[10] = target: ETV1 (Homo sapiens, UniProt P50549 1-477); details: protein: recombinant; tags: N-terminal GST; dsDNA, one strand shown
Chain of ETV1 (P50549 whole entry): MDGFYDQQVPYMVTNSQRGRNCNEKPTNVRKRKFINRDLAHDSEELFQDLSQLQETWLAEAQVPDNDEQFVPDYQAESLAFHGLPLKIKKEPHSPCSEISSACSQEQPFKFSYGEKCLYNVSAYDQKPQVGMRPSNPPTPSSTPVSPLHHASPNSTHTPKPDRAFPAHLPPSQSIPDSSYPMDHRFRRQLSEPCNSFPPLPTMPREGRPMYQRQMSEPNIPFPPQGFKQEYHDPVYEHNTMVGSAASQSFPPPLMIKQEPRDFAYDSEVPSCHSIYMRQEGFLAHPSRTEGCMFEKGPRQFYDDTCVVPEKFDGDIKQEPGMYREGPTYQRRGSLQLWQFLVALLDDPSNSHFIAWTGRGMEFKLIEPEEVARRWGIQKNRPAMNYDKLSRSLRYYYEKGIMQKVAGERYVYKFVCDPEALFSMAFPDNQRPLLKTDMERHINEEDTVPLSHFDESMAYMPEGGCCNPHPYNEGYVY
Procedure, shortened: as §1

[11] = target: T6, ERF (Homo sapiens, UniProt P50548 1-548); details: protein: recombinant; tags: N-terminal GST; dsDNA, one strand shown
T6 sequence: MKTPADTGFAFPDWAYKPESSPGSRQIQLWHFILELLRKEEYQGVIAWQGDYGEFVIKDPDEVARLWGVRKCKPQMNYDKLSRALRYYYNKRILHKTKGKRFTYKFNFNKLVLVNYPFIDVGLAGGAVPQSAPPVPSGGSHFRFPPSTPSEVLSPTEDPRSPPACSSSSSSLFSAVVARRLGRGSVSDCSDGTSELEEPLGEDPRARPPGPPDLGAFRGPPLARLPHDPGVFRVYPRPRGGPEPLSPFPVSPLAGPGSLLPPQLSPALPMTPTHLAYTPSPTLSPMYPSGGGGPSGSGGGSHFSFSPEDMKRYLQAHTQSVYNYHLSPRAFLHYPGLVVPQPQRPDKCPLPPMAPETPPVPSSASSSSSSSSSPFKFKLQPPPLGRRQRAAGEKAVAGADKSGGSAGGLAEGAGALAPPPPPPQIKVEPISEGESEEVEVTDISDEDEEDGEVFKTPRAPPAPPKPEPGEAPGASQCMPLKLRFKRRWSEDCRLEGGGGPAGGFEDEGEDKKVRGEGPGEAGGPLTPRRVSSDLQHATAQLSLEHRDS
Procedure, shortened: as §1

[12] = target: T7, ETV3L (Homo sapiens, UniProt Q6ZN32 1-361); details: protein: recombinant; tags: N-terminal GST; dsDNA, one strand shown
T7 sequence: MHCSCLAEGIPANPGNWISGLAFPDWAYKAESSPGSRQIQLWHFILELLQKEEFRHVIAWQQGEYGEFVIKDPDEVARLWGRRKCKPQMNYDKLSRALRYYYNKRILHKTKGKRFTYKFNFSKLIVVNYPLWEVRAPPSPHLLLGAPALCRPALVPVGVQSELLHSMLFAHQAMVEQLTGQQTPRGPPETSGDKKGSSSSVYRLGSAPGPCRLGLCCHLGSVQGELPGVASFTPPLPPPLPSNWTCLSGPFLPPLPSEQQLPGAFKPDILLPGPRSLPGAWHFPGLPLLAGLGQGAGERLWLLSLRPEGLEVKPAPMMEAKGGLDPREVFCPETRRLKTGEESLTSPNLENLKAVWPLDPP
Procedure, shortened: as §1

[13] = target: T8, ETS2 (Homo sapiens, UniProt P15036 1-469); details: protein: recombinant; tags: N-terminal GST; dsDNA, one strand shown
T8 sequence: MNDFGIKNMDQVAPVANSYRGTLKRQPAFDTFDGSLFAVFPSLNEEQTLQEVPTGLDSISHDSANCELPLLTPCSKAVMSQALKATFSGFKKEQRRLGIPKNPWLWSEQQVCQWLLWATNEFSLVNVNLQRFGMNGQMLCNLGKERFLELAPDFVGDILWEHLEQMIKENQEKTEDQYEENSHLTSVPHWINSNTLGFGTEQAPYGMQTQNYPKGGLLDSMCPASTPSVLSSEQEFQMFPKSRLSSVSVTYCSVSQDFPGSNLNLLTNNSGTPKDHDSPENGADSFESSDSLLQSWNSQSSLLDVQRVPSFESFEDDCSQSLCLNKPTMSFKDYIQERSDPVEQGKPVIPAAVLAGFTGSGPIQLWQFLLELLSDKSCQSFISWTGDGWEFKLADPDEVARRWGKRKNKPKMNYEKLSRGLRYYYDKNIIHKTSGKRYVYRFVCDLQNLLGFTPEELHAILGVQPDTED
Procedure, shortened: as §1

[14] = target: T9, SPDEF (Homo sapiens, UniProt O95238 1-335); details: protein: recombinant; tags: N-terminal GST; dsDNA, one strand shown
T9 sequence: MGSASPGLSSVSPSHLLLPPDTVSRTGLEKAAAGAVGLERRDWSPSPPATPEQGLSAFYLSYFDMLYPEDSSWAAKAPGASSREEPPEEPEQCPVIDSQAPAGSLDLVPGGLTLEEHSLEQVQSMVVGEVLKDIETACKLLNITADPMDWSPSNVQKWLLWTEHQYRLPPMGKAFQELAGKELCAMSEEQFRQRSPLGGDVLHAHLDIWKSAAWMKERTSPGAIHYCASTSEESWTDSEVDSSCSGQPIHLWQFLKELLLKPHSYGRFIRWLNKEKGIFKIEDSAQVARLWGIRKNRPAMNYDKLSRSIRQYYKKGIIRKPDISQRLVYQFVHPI
Procedure, shortened: as §1

[15] = target: T10, ETV7 (Homo sapiens, UniProt Q9Y603 1-341); details: protein: recombinant; tags: N-terminal GST; dsDNA, one strand shown
T10 sequence: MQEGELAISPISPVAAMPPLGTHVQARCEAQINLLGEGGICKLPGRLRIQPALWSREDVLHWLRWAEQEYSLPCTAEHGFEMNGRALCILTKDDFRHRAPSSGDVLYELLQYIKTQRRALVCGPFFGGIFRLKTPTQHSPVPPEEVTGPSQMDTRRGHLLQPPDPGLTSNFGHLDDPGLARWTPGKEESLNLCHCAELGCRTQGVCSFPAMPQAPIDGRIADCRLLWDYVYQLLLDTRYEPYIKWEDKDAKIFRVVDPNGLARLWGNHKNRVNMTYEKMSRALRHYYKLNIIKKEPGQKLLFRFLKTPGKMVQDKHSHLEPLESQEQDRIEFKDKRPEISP
Procedure, shortened: as §1

[16] = target: T11, ELF5 (Homo sapiens, UniProt Q9UKW6-2 1-255); details: protein: recombinant; tags: N-terminal GST; dsDNA, one strand shown
T11 sequence: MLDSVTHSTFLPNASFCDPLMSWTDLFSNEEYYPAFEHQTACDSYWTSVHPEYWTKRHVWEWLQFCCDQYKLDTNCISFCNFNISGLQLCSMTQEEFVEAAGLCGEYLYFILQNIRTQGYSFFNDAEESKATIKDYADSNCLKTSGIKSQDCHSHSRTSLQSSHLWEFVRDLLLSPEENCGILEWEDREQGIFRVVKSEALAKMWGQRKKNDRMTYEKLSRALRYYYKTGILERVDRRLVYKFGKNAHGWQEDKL
Procedure, shortened: as §1

[17] = target: T12, ETV3 (Homo sapiens, UniProt P41162-2 1-143); details: protein: recombinant; tags: N-terminal GST; dsDNA, one strand shown
T12 sequence: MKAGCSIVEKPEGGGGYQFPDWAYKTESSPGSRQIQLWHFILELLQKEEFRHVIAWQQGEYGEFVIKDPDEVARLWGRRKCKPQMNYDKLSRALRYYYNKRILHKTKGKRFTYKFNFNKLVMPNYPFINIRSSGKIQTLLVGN
Procedure, shortened: as §1

[18] = target: ETV6 (Homo sapiens, UniProt P41212 1-452); details: protein: recombinant; tags: N-terminal GST; dsDNA, one strand shown
Chain of ETV6 (P41212 whole entry): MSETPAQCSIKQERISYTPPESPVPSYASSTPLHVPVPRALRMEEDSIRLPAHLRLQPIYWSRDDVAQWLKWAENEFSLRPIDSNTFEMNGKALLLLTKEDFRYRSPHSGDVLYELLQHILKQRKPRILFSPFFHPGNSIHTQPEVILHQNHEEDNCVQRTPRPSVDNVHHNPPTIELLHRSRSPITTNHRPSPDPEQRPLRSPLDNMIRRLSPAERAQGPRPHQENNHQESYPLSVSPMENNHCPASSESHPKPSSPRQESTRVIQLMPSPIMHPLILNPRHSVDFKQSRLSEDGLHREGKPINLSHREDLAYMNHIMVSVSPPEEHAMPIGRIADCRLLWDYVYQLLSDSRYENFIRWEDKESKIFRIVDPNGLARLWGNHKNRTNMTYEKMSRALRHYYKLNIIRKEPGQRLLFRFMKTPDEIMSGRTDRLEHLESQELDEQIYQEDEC
Procedure, shortened: as §1

ATTTCT
binding signal [1]: 1.43 fold enrichment (6-mer frequency, TF over GST control)
binding signal [2]: 1.39 fold enrichment (6-mer frequency, TF over GST control)
binding signal [3]: 2.3 fold enrichment (6-mer frequency, TF over GST control)
binding signal [4]: 1.49 fold enrichment (6-mer frequency, TF over GST control)
binding signal [5]: 1.4 fold enrichment (6-mer frequency, TF over GST control)
binding signal [6]: 1.66 fold enrichment (6-mer frequency, TF over GST control)
binding signal [7]: 1.4 fold enrichment (6-mer frequency, TF over GST control)
binding signal [8]: 1.76 fold enrichment (6-mer frequency, TF over GST control)
binding signal [9]: 1.68 fold enrichment (6-mer frequency, TF over GST control)
binding signal [10]: 1.51 fold enrichment (6-mer frequency, TF over GST control)
binding signal [11]: 1.35 fold enrichment (6-mer frequency, TF over GST control)
binding signal [12]: 1.49 fold enrichment (6-mer frequency, TF over GST control)
binding signal [13]: 1.54 fold enrichment (6-mer frequency, TF over GST control)
binding signal [14]: 1.4 fold enrichment (6-mer frequency, TF over GST control)
binding signal [15]: 1.47 fold enrichment (6-mer frequency, TF over GST control)
binding signal [16]: 1.5 fold enrichment (6-mer frequency, TF over GST control)
binding signal [17]: 1.42 fold enrichment (6-mer frequency, TF over GST control)
binding signal [18]: 1.39 fold enrichment (6-mer frequency, TF over GST control)
